Source: PubChem BioAssay (Broad Institute)
Compounds with a hit are over-represented: about 3.7% of the library has one in this group of screens.
rRNA inh HTS = selective bacterial rRNA inhibition in E. coli; E. coli WT GFP vs humanized-ribosome RFP mutants, fluorescence, 24 h; hits give low values; DMSO median 0, no signal -100; GFP signal change (wild-type ribosome), % (no concentration beside the values); actives 1.6% (n = 350,000);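 active = significant combined selectivity score with lowered wild-type GFP, culture density cut under 30%, mutant RFP and density less affected; inactive = any of these conditions unmet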
MITF act = activators of MITF-driven TRPM1 promoter activity in SK-MEL-5 cells | actives 0.75% (n = 300,000) | activation, % at 12.5 µM | SK-MEL-5 TRPM1-promoter luciferase, 24 h; % of positive control, neutral wells = 0;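 active = mean activation of at least 80% with every replicate also reaching 80%; inconclusive = mean reaches 80% but some replicate falls short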;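 also: 0% = neutral control wells and 100% = parthenolide positive control wells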
AF4-AF9 inh = MLL-AF4/AF9 protein interaction inhibition; AlphaScreen, biotin-AF4 peptide binding to FLAG-AF9; inhibition, % at 10 µM; actives 0.47% (n = 350,000); AID 651704;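 active = every replicate reaching a set inhibition limit, whatever the replicate mean, cut at about 25% in these data; inconclusive = mean inhibition reaches that limit but some replicates miss it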;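 also: 0% = plate neutral control median and 100% = total signal loss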
Target sequence (P42568 whole entry, looked up): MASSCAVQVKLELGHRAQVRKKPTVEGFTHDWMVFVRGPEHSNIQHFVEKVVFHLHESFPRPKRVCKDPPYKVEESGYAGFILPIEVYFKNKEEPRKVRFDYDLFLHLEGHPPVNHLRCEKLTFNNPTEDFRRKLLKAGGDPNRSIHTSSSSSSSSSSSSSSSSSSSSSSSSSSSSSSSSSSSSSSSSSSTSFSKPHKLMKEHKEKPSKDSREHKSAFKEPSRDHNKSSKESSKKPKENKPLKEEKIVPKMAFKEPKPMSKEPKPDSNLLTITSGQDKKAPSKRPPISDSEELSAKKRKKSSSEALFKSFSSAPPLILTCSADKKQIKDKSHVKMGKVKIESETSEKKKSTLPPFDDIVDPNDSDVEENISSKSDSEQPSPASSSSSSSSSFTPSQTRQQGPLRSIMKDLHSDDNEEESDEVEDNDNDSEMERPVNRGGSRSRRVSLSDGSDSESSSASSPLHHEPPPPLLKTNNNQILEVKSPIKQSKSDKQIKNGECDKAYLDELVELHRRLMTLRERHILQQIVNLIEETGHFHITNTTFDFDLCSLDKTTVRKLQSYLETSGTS
esBAF inh = blocks esBAF chromatin remodeling in mouse ES cells; Bmi1-luciferase knock-in reporter, 24 h; 100% = twice the neutral-well signal; reporter increase, % at 12.5 µM; actives 2% (n = 350,000); in the data active = activation above about 40%; inconclusive = no clear call, values can overlap the other calls;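 also: 0% = median of the plate's neutral control wells and 100% = double that signal; a rise in the Bmi1 reporter signal indicates esBAF inhibition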
Wnt bcat act = Wnt/beta-catenin pathway activation. activation, % at 9.35 µM. Wnt/beta-catenin reporter cell assay, activator, plate reader. AID 743398. actives 1.2% (n = 300,000); in the data active = activation above about 30%, passing the limit was not always enough; inconclusive = no clear call, values can overlap the other calls;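 also: 0% = neutral control wells and 100% = positive control wells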
Starred values were filed as active, the others as inactive.

`O=C(CSc1nnc2nnc3ccccc3n12)N1CCOCC1` gave rRNA inh HTS -24.6*, MITF act -57.0, AF4-AF9 inh -0.1, esBAF inh -3.6 and Wnt bcat act 1.8.
For CC#CCN(Cc1ccco1)C(=O)C1CCC(=O)N(CCc2cccc(F)c2)C1 (stereo not drawn) the results were AF4-AF9 inh -4.1, esBAF inh -17.1 and Wnt bcat act -2.4.
`COc1cccc2sc(NNC(=O)C3=COCCO3)nc12` gave rRNA inh HTS 13.0, MITF act 20.1, AF4-AF9 inh -1.6, esBAF inh 46.5* and Wnt bcat act 19.7.
Screening CCOC(=O)c1sc(=NC(=O)c2ccc(C)cc2)n(C)c1C returned rRNA inh HTS 13.3, MITF act 32.4, AF4-AF9 inh -2.8 and Wnt bcat act 31.5*.
Screening Cc1ccccc1C(=O)NC(=S)Nc1ccccc1C(=O)O returned rRNA inh HTS -3.7, MITF act 8.5, AF4-AF9 inh -5.4, esBAF inh -1.9 and Wnt bcat act -0.1.
Cc1c(NC(=O)CSc2nc3ccc(Cl)cc3[nH]2)c(=O)n(-c2ccccc2)n1C was read as MITF act -10.3, esBAF inh -3.0 and Wnt bcat act -0.8.
`CN(C)c1ccc(C2NCC(CCl)O2)cc1` (stereo not drawn) gave esBAF inh -4.0.
`CCN1CCSc2ccc(C(=O)NCc3ccccc3Br)cc21` gave rRNA inh HTS -0.6, AF4-AF9 inh -3.3, esBAF inh -1.8 and Wnt bcat act -9.3.
Cc1ccc(S(=O)(=O)Nc2ccc(NC(=O)c3c(F)c(F)c(F)c(F)c3F)cc2)cc1 was read as rRNA inh HTS -25.6*, MITF act -21.0, AF4-AF9 inh -2.7 and Wnt bcat act -6.3.
O=C(Cc1ccc(O)cc1)NC1CCCCCC1 was read as rRNA inh HTS 15.7, MITF act 90.2*, AF4-AF9 inh 1.0, esBAF inh 35.9 and Wnt bcat act 16.1.
`COc1ccc(/C=C(/NC(=O)c2ccco2)C(=O)N2CCOCC2)cc1` gave rRNA inh HTS 7.3, MITF act -6.6, AF4-AF9 inh -0.6, esBAF inh -1.4 and Wnt bcat act -3.6.
`Cc1cc(O)c(-c2cc(C(=O)NCCc3ccc(S(N)(=O)=O)cc3)[nH]n2)cc1C` gave rRNA inh HTS -34.6*, MITF act -1.1, AF4-AF9 inh -14.4, esBAF inh -3.6 and Wnt bcat act -2.8.
`COc1ccc(OC)c(NC(=O)/C=C/c2ccccc2[N+](=O)[O-])c1` gave MITF act -3.3.
O=C(N/N=C/C(Br)=C\c1ccccc1)c1ccco1 was read as AF4-AF9 inh 6.1 and Wnt bcat act 1.2.
Screening COc1cccc(/C=N/Nc2ncnc3scc(-c4ccccc4)c23)c1OC returned rRNA inh HTS -25.5, MITF act 4.4, AF4-AF9 inh 16.2, esBAF inh 2.3 and Wnt bcat act -1.6.
CSc1nsc(NN)n1 was read as rRNA inh HTS -32.9*, AF4-AF9 inh 1.6, esBAF inh 15.1 and Wnt bcat act 21.9.
For COc1ccc(C2=NS(=O)(=O)N(C)C(C(=O)N(C)Cc3ccccc3)=C2)cc1OC the results were rRNA inh HTS -19.9*, MITF act -1.1, AF4-AF9 inh -1.0, esBAF inh -3.0 and Wnt bcat act 1.7.
`COc1ccc2c(c1)c(/C=N/Nc1nc3ccccc3[nH]1)c(C)n2C` gave rRNA inh HTS -18.6, AF4-AF9 inh 22.7 and Wnt bcat act 56.8*.
CC(=Nc1ccccc1)C1=C(O)CSC1=O was read as MITF act 1.0, esBAF inh 46.0* and Wnt bcat act -1.1.
`COc1cccc(-c2nc3ccc(C(=O)NC(C)Cc4cccnc4)cc3o2)c1` (stereo not drawn) gave rRNA inh HTS -30.7, MITF act 39.6, AF4-AF9 inh -0.2, esBAF inh 54.3* and Wnt bcat act 23.3.
